Shown are actives, neighbours in structure and some others; about 0.84% of the full set was active somewhere.
SRC3 inh: inhibitors of human steroid receptor coactivator 3 (SRC3); HEK293 GAL4-SRC3 luciferase reporter, luminescence; inhibition, % at 3.6 µM; 360,000 tested, 0.17% active; AID 588352;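 active means inhibition above a per-campaign cutoff, the mean of all compounds plus 3 SD, cut at about 60% in these data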;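 further: 0% = DMSO-treated cells and 100% = gossypol-treated cells at 36 µM; higher means less SRC3-driven luciferase light from the GAL4 reporter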
COUP-TFII inh: blocks human COUP-TFII nuclear receptor; 370,000 tested, 0.7% active; P24468; HEK293T NGFI-A luciferase reporter, luminescence; inhibition, % at 8.6 µM; AID 686940;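 active means inhibition above a per-plate cutoff, mean inhibition of test wells between control levels plus 3 SD, cut at about 38% in these data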;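 further: cells cotransfected with COUP-TFII expression vector driving the NGFI-A reporter; 0% = median of COUP-TF2 test wells and 100% = reporter-only cells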
NR5A2 inv ag: suppresses constitutive activity of human LRH-1; O00482; HEK293T StAR-luciferase reporter, LRH-1 transfected, 24 h; inhibition, % at 3.6 µM; 360,000 tested, 0.13% active; AID 602396;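 active means inhibition above the mean inhibition of all tested compounds plus 3 SD, cut at about 73% in these data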;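 further: 0% = DMSO wells and 100% = reporter-only cells lacking LRH-1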
SRC1 inh: inhibits human SRC1 coactivator | inhibition, % at 3.6 µM | HEK293 GAL4-SRC1 luciferase reporter, luminescence | 360,000 tested, 0.12% active | AID 588354;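 active means inhibition above the campaign mean plus 3 SD, with each screening campaign given its own cutoff, cut at about 60% in these data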;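 further: 0% = DMSO treated cells and 100% = gossypol at 36 µM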
Target sequence (Q15788 whole entry, looked up, the tested form may be a part): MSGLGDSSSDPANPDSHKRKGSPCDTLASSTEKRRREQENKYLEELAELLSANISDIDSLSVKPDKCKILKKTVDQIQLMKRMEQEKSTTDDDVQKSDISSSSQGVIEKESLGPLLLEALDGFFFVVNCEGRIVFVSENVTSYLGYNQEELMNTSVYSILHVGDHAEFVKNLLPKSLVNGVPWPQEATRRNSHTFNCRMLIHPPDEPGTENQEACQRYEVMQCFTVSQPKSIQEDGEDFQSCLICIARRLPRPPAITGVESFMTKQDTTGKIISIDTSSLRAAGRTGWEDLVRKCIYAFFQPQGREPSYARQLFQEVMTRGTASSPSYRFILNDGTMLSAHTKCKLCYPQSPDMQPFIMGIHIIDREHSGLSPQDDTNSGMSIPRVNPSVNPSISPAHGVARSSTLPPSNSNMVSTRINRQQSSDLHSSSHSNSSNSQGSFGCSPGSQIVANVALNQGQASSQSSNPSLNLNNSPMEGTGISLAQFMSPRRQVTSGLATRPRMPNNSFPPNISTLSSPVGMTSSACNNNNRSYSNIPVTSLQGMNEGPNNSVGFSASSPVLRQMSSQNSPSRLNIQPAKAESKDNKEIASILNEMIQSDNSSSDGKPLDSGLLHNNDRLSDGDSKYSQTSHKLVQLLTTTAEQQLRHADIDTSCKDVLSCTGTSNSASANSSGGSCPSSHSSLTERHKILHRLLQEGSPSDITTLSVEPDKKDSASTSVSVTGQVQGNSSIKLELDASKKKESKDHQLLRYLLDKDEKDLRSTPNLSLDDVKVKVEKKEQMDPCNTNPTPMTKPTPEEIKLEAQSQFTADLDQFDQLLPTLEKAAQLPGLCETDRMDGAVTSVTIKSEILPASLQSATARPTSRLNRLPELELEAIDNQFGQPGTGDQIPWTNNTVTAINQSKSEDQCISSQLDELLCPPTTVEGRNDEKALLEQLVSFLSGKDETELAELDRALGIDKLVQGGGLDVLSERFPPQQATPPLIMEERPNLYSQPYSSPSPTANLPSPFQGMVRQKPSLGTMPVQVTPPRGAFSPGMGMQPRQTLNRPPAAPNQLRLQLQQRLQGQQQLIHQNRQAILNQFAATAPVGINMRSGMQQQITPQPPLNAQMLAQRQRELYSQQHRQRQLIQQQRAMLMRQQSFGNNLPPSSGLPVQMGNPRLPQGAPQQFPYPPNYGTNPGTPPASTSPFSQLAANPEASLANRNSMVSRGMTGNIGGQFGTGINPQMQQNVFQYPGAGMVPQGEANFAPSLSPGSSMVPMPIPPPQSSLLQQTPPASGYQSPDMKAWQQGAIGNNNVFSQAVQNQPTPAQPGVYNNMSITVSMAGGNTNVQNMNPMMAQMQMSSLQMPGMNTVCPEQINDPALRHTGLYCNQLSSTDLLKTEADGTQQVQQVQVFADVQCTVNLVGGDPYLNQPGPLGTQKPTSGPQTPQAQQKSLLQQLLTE
NCOA2 inhibitor: inhibits human steroid receptor coactivator 2; HEK293 GAL4-SRC2 luciferase reporter, luminescence; Q15596; inhibition, % at 9 µM; AID 651957; 370,000 tested, 0.17% active;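 active means inhibition above the mean inhibition of all tested compounds plus 3 SD, set per campaign, cut at about 52% in these data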;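 further: 0% = DMSO treated cells and 100% = cells given Gossypol at 36 µM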
Gal4-VP16 ctr: counter-screen for COUP-TFII antagonists: inhibitors of VP16. shares compounds with COUP-TFII inh. inhibition, % at 8.5 µM. HEK293 Gal4-VP16 luciferase reporter, luminescence. AID 687007. 2,500 tested, 25% active; in the data active means inhibition above about 13%
COUP-TFII conf: COUP-TFII (NR2F2) inhibition, confirmation assay; 2,500 tested, 45% active; shares compounds with COUP-TFII inh; HEK293 NGFI-A luciferase reporter, luminescence; AID 687008; inhibition, % at 8.5 µM;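 active means mean inhibition over three repeats above a set limit taken from the earlier primary screen, cut at about 38% in these data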;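 further: 100% = cells given the luciferase reporter alone without the COUP-TF2 vector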
Starred values were filed as active, the others as inactive; nt = no result given.

SMILES	SRC3 inh	COUP-TFII inh	NR5A2 inv ag	SRC1 inh	NCOA2 inhibitor	Gal4-VP16 ctr	COUP-TFII conf
COc1cc(N)ccc1Nc1c2ccccc2nc2ccccc12	-37	nt	24	8	nt	nt	nt
O=C(O)c1ccc2nc(-c3ccccc3)sc2c1	-4	-8	-31	-39	25	nt	nt
CCCCc1c(-c2ccccc2OC)ncn1Cc1ccccc1Cl	nt	3	nt	nt	-31	nt	nt
Cc1ccc(/C=C2\SC(=S)N(CCCC(=O)Nc3ccccn3)C2=O)cc1	57	81*	42	48	89*	40*	35
COC(=O)C1=C(C)N(Cc2ccccc2C(F)(F)F)C(=NCc2cc(OC)c(OC)c(OC)c2)NC1c1ccc(Cl)cc1 (centres undefined)	nt	41*	nt	nt	0	-10	-1
COc1ccc(CNC2CCC23CCC(C)CC3)cc1OC (centres undefined)	nt	-9	nt	nt	nt	nt	nt
CCN(CC)c1ccc(C(=C2C=CC(=[N+](CC)CC)C=C2)c2ccccc2)cc1	62*	105*	95*	33	94*	98*	113*
Cc1cc(C(=O)CSc2ccc(F)cc2)cc(C)c1OC(=S)N(C)C	51	73*	55	63*	51	57*	85*
COC(=O)c1ccc(CSc2nnc(CS(=O)Cc3ccc(Br)cc3)n2-c2ccccc2)cc1 (centres undefined)	11	39*	19	-4	16	0	15
COc1ccc(CC(=O)NCc2nn(-c3ccccc3)nc2C)cc1OC	-5	-10	-7	-16	-21	nt	nt
O=C(CCCSc1ccccc1)Nc1ccc(Cl)c(S(=O)(=O)N2CCOCC2)c1	4	40*	3	6	14	12	26
Cc1ccc(C(=O)N/N=C\c2ccc([N+](=O)[O-])s2)cn1	19	40*	38	6	27	31*	20
Cc1ccc[n+](CC(=O)/C=C2\N(C)c3ccccc3C2(C)C)c1	8	42*	38	24	4	4	28
CCN(CC)C(=O)CC[C@H]1CC[C@]2(CCCN(C3CCCCC3)C2)O1	nt	9	nt	nt	12	nt	nt
CCC(C(=O)OCC(=O)c1c(N)n(CC(C)C)c(=O)n(C)c1=O)c1ccccc1 (centres undefined)	11	2	0	5	1	nt	nt
Clc1ccc(-n2ncc3c(NCCN4CCOCC4)ncnc32)cc1	58	56*	43	42	37	-29	48*
Cc1ccc(S(=O)(=O)CC2CSc3nc4ccccc4n32)cc1 (centres undefined)	25	67*	48	26	16	9	64*
O=C(Cc1cn(Cc2ccccc2)c2ccccc12)Nc1ccc(Nc2cccnc2)cc1	nt	7	nt	nt	-7	nt	nt
Cc1c(NC(=O)COC(=O)C23CC4CC(CC(O)(C4)C2)C3)c(=O)n(-c2ccccc2)n1C	13	45*	3	-4	41	-8	5
CCCCCCCCCCCCCCCC[n+]1ccc(C(N)=O)cc1	18	16	13	-3	14	nt	nt
O=C(CSc1nnc(-c2ccccc2)n1Cc1ccco1)Nc1ccc(OCc2ccccc2)cc1	nt	-6	nt	nt	-10	nt	nt
CCO[C@@H]1OC(C(=O)O)=C[C@H](c2ccc(C(F)(F)F)cc2)[C@H]1CCCO	8	-1	11	-2	-14	nt	nt
Nc1ccn([C@@H]2O[C@H](C(=O)N[C@H](Cc3ccccc3)C(=O)N3CCN(C(=O)N4CCCCC4)CC3)[C@@H](O)[C@H]2O)c(=O)n1	nt	-9	nt	nt	-11	nt	nt
CC1(C(=O)Nc2cccc(C#N)c2)CCN1C(=O)Cc1ccc(-c2ccccc2)cc1 (centres undefined)	12	52*	14	9	2	1	28
CC(=O)N1CCCc2cc(S(=O)(=O)N3CCCC(C(=O)N4CCN(c5ccccc5)CC4)C3)ccc21 (centres undefined)	15	41*	20	-3	13	10	29
SMILES	SRC3 inh	COUP-TFII inh	NR5A2 inv ag	SRC1 inh	NCOA2 inhibitor	Gal4-VP16 ctr	COUP-TFII conf
COc1ccc(N(C(C)C(=O)N2CCC(Cc3ccccc3)CC2)S(C)(=O)=O)cc1 (centres undefined)	24	42*	11	19	24	-3	30
COc1ccc(NS(=O)(=O)c2ccc(-c3coc(C)n3)cc2)cc1OC	27	52*	50	5	29	9	59*
NC(=O)c1ccsc1NC(=O)COC(=O)Cc1c[nH]c2ccccc12	2	25	9	-4	-17	nt	nt
COc1ccc(C(C)=NOC(=O)c2c(-c3ccccc3Cl)noc2C)cc1CN1CCOCC1	-23	18	-14	-4	5	nt	nt
CSc1ccccc1NC(=O)c1ccc(CN2CCOCC2)cc1	-9	-8	-42	-31	14	nt	nt
Oc1ccc(-c2n[nH]c(C(F)(F)F)c2-c2ccccc2)c(O)c1	24	65*	23	11	25	0	48*
Cc1cccc(C)c1NC(=O)CN(C)C(=O)c1cccc(S(=O)(=O)N2CCN(c3ccc(F)cc3)CC2)c1	24	20	14	10	22	nt	nt
CC(C)(C)NC(=O)CSc1nc2ccc(NC(=O)CSc3nnnn3Cc3ccccc3)cc2s1	38	67*	38	33	11	2	51*
O=C(c1cc(COc2ccc3ncccc3c2)on1)N1CCCCCC1	26	43*	34	12	11	4	49*
COc1cc(/C=C2\COC/C(=C\c3cc(OC)c(OC)c(OC)c3)C2=O)cc(OC)c1OC	3	60*	-12	-187	75*	92*	103*
CCOC(=O)N1CCN(C(=O)c2ccc3c(c2)N(Cc2ccc(F)cc2)CCS3)CC1	12	38*	-18	2	20	2	-1
C(=NN1CCCCCC1)c1cccc2ccccc12	2	-8	12	-3	-2	nt	nt
CCOc1ccc(NC(=O)c2ccc(CN3CCc4ccccc4C3)cc2)cc1	7	48*	13	29	-12	-30	41*
CC(O)CC(=O)OC[C@]12CC[C@H]3[C@@](C)(CC[C@H]4C(C)(C)CCC[C@]34C)[C@@H]1CC(C1=CC(=O)OC1O)O2 (some centres undefined)	58	87*	78*	38	42	52*	72*
Cc1cccc(C)c1NC(=O)CNC(=O)CN1C(=O)NC2(CCc3ccccc32)C1=O (centres undefined)	1	16	16	-12	5	nt	nt
O=C(OCC12CC3CC(CC(C3)C1)C2)c1ccc(NCc2cc(O)ccc2O)cc1	73*	80*	65	18	85*	79*	99*
Nc1nc2c(ncn2[C@@H]2O[C@H](C(=O)N[C@H](Cc3ccccc3)C(=O)NC3CCCCC3)[C@@H](O)[C@H]2O)c(=O)[nH]1	nt	-7	nt	nt	-13	nt	nt
O=C(CSc1nnc(Cn2nnc3ccccc32)o1)N(Cc1ccc(F)cc1)c1ccccc1	32	79*	50	29	24	0	62*
Cc1ccc(S(=O)(=O)NC(=O)C2(C)CCN2C(=O)C2(c3ccc(Cl)cc3)CCC2)nc1 (centres undefined)	-15	9	-5	0	-3	nt	nt

Screening results as filed in PubChem.
